Tests used:
Assay in all cases: log2 ratio of Biotin-Ahx-Ub-VS probe labelling (fragment/DMSO); higher = less target engagement (more negative = stronger competition), active = hit call of the paper (q ≤ 0.05, log2 ratio ≤ -1)
Conditions in all cases: compound concentration: 200 uM; treatment time: 3 h
USP16 = USP16 (UniProt Q9Y5T5)
Outline: (§1)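 Global-median-normalised Spectronaut label-free quantities were compared by unpaired t-test, and values are average log2 ratios of fragment over vehicle. Only proteins with ≥2 unique peptides were used. HEK293T lysate (495 µg per sample) was treated in triplicate with fragment at 200 µM or vehicle for 3 h and then with Biotin-Ahx-Ub-VS at 0.5 µM final for 1 h. Labelled DUBs were then NeutrAvidin-enriched, digested with LysC and trypsin, and run by diaPASEF LC-MS/MS.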

USP19 = target: T1, USP19 (UniProt O94966)
T1 sequence (whole entry): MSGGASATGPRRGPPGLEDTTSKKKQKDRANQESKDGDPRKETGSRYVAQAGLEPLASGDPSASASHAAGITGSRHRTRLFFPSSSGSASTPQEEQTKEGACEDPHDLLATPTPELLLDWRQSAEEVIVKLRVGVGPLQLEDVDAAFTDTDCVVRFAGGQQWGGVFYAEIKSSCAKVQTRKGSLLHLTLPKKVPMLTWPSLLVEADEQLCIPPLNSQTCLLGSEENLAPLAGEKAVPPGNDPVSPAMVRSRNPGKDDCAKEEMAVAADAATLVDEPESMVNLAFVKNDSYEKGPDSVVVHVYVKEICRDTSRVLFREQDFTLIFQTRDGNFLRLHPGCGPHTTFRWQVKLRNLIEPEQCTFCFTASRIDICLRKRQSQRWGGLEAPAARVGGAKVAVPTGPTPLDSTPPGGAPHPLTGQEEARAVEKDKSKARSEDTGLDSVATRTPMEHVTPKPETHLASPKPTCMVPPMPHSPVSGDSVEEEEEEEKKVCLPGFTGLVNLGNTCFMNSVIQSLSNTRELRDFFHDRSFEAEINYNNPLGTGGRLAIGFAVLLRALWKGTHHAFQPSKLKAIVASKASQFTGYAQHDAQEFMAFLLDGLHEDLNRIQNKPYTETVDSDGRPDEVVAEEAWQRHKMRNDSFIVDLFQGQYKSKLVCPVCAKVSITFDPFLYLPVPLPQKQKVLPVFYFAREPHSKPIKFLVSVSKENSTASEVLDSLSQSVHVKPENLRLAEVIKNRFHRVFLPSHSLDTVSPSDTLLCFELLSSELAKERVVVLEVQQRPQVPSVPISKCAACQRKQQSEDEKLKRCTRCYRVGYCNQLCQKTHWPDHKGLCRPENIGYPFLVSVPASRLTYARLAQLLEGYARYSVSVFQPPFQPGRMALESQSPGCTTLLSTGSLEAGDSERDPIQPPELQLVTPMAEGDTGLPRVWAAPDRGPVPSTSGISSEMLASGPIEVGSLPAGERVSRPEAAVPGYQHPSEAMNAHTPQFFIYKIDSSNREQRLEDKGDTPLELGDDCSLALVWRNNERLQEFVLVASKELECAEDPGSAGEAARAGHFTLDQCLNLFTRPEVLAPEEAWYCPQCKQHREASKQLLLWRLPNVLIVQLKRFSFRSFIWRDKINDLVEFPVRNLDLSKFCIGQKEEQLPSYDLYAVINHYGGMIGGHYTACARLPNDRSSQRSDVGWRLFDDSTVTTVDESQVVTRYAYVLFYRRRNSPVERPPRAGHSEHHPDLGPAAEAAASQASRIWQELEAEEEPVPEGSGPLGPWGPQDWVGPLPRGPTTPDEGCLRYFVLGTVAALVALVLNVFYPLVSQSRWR
Outline: as §1

USP24 = USP24 (UniProt Q9UPU5)
Outline: as §1

USP25 = target: T2, USP25 (UniProt Q9UHP3)
T2 sequence (whole entry): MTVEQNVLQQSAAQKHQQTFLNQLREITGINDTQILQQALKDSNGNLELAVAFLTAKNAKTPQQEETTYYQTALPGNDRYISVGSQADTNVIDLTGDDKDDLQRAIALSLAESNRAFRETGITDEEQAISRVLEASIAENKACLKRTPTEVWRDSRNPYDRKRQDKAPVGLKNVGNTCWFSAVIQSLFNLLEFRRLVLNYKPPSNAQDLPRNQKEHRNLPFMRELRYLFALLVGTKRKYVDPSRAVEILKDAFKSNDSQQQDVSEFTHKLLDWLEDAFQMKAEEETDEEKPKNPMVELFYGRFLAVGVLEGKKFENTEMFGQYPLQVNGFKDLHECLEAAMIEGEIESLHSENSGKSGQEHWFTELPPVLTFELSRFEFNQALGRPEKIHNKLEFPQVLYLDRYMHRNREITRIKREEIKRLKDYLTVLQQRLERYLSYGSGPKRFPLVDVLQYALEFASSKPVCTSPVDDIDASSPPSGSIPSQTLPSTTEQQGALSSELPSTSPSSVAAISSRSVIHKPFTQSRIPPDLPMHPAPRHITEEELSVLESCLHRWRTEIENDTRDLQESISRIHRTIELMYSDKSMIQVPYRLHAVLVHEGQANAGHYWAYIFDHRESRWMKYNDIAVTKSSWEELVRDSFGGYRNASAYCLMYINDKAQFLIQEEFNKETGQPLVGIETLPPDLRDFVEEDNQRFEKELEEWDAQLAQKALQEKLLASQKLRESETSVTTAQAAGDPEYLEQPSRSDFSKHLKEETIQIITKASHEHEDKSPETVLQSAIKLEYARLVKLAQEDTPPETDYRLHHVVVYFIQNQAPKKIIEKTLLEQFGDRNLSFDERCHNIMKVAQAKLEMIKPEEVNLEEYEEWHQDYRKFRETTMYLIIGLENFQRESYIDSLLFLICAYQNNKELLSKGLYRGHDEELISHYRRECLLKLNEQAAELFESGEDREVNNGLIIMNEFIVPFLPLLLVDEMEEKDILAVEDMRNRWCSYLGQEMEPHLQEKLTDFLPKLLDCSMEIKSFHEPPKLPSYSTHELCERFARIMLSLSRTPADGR
Outline: as §1

USP28 = target: T3, USP28 (UniProt Q96RU2)
T3 sequence (whole entry): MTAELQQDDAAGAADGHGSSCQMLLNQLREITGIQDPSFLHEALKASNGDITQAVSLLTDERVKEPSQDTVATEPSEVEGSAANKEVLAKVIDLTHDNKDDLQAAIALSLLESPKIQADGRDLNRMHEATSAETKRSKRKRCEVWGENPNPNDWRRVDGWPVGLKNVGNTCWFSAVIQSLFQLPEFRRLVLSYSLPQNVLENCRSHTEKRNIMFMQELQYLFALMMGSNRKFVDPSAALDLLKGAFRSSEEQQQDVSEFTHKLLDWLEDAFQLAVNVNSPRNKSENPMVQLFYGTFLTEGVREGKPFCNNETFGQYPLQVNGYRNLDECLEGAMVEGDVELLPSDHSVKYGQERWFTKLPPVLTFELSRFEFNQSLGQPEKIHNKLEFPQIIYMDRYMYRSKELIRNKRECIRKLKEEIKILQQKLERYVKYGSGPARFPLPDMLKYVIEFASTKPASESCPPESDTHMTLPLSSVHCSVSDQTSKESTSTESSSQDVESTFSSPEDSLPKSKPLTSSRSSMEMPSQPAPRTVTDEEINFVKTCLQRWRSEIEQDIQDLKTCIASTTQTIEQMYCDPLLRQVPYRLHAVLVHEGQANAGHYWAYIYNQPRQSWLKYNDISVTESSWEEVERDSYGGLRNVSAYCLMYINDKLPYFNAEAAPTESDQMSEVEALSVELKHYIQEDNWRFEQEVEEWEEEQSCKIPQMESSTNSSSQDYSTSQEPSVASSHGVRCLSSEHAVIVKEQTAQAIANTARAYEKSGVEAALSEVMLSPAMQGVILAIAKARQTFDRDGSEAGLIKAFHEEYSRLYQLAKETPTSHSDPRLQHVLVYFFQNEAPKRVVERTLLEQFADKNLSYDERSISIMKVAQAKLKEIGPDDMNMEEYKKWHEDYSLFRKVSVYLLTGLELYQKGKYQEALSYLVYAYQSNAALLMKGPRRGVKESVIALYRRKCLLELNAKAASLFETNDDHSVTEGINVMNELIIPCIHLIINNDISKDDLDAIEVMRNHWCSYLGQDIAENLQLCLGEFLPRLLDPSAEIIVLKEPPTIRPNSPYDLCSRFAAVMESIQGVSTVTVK
Outline: as §1

Measured: log2 ratio of Biotin-Ahx-Ub-VS probe labelling

USP16, sequence (Q9Y5T5 whole entry, looked up, the tested form may be a part): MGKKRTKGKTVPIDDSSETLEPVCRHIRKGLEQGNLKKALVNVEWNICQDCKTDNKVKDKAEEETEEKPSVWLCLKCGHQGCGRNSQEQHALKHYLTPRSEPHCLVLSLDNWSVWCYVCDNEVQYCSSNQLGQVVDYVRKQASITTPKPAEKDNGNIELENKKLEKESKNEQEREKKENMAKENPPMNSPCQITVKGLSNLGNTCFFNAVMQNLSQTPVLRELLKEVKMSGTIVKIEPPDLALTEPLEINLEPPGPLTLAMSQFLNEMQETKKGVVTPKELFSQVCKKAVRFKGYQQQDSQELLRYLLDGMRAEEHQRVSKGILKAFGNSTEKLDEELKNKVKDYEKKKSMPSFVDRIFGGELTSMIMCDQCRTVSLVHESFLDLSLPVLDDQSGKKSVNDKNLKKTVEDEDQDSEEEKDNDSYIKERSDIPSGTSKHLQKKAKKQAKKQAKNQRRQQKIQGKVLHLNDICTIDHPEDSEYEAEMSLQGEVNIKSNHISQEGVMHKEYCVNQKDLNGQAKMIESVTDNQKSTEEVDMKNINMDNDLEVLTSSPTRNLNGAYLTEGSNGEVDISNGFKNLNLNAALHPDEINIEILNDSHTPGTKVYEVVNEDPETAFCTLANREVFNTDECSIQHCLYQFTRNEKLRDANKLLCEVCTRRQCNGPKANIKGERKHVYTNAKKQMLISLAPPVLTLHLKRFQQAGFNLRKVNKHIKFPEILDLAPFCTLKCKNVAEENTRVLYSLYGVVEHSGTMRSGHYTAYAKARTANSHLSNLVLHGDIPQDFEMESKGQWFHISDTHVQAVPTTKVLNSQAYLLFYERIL
USP24, sequence (Q9UPU5 whole entry): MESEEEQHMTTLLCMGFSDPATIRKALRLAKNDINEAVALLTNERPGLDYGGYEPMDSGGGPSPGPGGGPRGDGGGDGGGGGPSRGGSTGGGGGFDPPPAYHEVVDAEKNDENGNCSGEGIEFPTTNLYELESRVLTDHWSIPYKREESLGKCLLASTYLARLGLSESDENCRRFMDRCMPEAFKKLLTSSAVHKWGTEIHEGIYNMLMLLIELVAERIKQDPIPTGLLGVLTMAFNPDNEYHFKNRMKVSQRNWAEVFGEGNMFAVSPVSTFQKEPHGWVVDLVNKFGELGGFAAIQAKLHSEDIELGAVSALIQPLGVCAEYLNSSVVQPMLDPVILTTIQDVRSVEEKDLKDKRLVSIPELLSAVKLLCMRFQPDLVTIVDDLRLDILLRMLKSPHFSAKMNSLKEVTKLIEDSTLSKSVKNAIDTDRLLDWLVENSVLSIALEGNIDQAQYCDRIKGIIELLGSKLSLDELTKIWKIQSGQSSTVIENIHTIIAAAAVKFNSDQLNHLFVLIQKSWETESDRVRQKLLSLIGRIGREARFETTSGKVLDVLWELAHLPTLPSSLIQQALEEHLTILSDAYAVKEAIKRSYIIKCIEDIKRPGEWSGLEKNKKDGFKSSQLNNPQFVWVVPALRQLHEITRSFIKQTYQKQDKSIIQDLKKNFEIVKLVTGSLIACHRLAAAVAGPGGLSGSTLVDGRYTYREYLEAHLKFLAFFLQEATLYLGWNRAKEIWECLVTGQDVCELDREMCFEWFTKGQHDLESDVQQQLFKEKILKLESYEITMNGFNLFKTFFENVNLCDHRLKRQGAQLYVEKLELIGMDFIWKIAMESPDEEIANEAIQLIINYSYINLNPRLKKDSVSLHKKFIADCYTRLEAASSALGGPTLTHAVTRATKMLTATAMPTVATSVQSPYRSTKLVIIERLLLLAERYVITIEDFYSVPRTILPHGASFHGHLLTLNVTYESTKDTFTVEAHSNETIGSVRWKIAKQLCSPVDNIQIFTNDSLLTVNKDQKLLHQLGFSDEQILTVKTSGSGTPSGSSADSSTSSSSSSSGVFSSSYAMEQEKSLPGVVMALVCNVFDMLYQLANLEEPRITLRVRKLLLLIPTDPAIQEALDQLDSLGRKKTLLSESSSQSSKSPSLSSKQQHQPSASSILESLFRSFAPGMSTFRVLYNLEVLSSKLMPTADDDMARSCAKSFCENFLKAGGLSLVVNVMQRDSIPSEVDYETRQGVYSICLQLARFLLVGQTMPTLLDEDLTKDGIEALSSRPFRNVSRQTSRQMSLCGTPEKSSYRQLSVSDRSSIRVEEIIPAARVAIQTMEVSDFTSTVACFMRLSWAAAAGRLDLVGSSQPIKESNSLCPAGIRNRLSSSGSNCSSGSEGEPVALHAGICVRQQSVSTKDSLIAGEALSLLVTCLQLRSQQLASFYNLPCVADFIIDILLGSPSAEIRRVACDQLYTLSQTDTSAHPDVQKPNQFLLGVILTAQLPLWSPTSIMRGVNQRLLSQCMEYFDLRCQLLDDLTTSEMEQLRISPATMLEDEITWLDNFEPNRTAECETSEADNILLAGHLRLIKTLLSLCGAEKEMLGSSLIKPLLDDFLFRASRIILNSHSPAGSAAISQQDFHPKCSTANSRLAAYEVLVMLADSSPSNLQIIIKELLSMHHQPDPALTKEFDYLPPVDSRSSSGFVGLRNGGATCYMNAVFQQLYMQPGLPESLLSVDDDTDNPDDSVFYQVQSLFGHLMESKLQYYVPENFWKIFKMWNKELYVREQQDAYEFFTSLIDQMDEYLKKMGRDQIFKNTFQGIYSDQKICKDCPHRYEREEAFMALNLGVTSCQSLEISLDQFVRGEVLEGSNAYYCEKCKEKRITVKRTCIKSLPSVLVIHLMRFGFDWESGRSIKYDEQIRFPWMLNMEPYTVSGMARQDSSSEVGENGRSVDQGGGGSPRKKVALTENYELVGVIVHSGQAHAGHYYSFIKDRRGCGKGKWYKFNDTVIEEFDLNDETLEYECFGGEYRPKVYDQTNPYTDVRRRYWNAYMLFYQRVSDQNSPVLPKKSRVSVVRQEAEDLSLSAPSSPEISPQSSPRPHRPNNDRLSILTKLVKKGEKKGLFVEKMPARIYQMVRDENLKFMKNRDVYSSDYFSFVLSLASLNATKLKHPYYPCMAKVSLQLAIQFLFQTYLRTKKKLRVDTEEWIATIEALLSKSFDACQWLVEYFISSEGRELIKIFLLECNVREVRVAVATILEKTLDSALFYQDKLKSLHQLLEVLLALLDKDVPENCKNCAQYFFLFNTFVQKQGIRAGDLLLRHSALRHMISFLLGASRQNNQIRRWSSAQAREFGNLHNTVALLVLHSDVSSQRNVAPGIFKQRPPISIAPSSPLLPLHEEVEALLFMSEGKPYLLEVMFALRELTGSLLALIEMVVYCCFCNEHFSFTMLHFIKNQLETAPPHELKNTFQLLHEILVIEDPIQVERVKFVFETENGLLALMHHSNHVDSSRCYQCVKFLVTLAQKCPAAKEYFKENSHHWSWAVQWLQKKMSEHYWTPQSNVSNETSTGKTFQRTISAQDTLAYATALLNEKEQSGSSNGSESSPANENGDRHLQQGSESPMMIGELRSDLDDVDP

Cc1ncsc1CCNC(=O)CCl
inactive: USP16 0.106 | USP19 0.249 | USP24 0.197 | USP25 -0.144 | USP28 0.0198
